Data on 22 compounds can be found in PubChem BioAssay (NCI).

About 79,000 compounds went through this panel and 15% of them were active in at least one assay; those are over-represented in the sample as a whole. A number with no mark means an inactive call. Calls of active or inactive are those of the source. Rule as the data show it: active = growth inhibition above about 70%; inactive = the rest.

The nature of assay [1]: NCI Yeast Anticancer Drug Screen. Data for the rad50 strain (AID 155).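 Also: 0% = growth of vehicle-only cultures of the same strain.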 To be noted: S. cerevisiae rad50 strain growth inhibition; at 50.0 µM; active compounds read high. A digest of the protocol: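 Cells are treated with compound, grown, and their growth is then scored against vehicle-only cultures of the same repair-deficient yeast strain.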
Assay [2] can be described thus: NCI Yeast Anticancer Drug Screen. Data for the mec2-1 strain (AID 157). To be noted: S. cerevisiae mec2-1 strain, at 50.0 µM, active compounds read high. A digest of the protocol:
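Strain: mec2-1 (DNA repair/cell cycle alteration). Compound exposure, then growth measured; inhibition expressed relative to vehicle.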

Assay [3] in a line: NCI Yeast Anticancer Drug Screen. Data for the sgs1 mgt1 strain (AID 161).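 Also: 0% = growth of cultures given vehicle only.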 The following applies: S. cerevisiae sgs1 mgt1 strain, at 50.0 µM, active compounds read high. A digest of the protocol: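 Read-out: growth inhibition vs vehicle controls. Cells: mutant yeast strain deficient in DNA damage repair.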
The nature of assay [4]: NCI Yeast Anticancer Drug Screen. Data for the cln2 rad14 strain (AID 165).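 Also: 0% = growth equal to vehicle treated cultures.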 The following applies: S. cerevisiae cln2 rad14 strain, at 50.0 µM, active compounds read high. The method in brief: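 Compounds are applied to the cln2 rad14 yeast strain, and growth is then compared with that of vehicle-treated cultures to give inhibition.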
Assay [5] in a line: NCI Yeast Anticancer Drug Screen. Data for the bub3 strain (AID 167). To be noted: S. cerevisiae bub3 mutant strain, at 50.0 µM, active compounds read high. A digest of the protocol:
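Part of a panel of yeast mutants defective in DNA damage repair or cell cycle regulation. Each strain is grown with compound, and inhibition is calculated relative to solvent-treated cultures.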

A short description of assay [6]: NCI Yeast Anticancer Drug Screen. Data for the mlh1 rad18 strain (AID 175). To be noted: S. cerevisiae mlh1 rad18 strain growth inhibition; at 50.0 µM; active compounds read high. The method in brief: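 Read-out is yeast growth inhibition, calculated against vehicle-only controls. The compound was applied to a strain engineered with DNA damage repair alterations.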

As to `CCCCC(CC)C(=O)NC(N)=O` (configuration not stated), the growth inhibition in assay [1] was 6.7%; in assay [2] it was -20.1%; in assay [3], -5.35%; in assay [4], -22.4%; in assay [5], -12.2%; in assay [6], 4.1%.

For the compound `CC1(C(N)Cc2c[nH]c3ccccc23)OCCO1` (configuration not stated), the growth inhibition was -7.7% in assay [1]; -0.1% in assay [2]; -28.6% in assay [3]; -6.55% in assay [4]; -0.25% in assay [5]; 4.1% in assay [6].

On to `C/C(=N\N1CN(C(C)C(=O)O)P(N(CCO)CCO)N=C1N)c1cccs1` (configuration not stated), for which the growth inhibition in assay [1] was -5.45%; in assay [2], -11.2%; in assay [3] it was 5.85%; in assay [4] it was -18.6%; in assay [5], 7.95%; in assay [6], -8.4%.

Turning to `Oc1cc(Cl)c(O)c(Cl)c1`, the growth inhibition is 2.9% in assay [1]; -2.05% in assay [2]; 4.15% in assay [3]; -37.9% in assay [4]; -20.2% in assay [5]; -7.55% in assay [6].

As for `CCNP(=S)(OCC)OCC`, the growth inhibition in assay [1] is -9.2%; in assay [2] it was 3.15%; in assay [3], 5.05%; in assay [4], -3.9%; in assay [5], -2.7%; in assay [6] it was -4%.

Consider `CC[As](=O)(O)c1ccc(I)cc1`, for which the growth inhibition in assay [1] is 3.6%; in assay [2], -8.4%; in assay [3], -1.95%; in assay [4], -11.8%; in assay [5], 12.8%; in assay [6] it was 5.95%.

In the case of `S=P(NNc1ccccc1)(NNc1ccccc1)c1ccc(Cl)cc1`, the growth inhibition in assay [1] was 75.4% (active); in assay [2], -33.1%; in assay [3] it was 81.9% (active); in assay [4], 82.3% (active); in assay [5] it was 34.6%; in assay [6] it was 83.2% (active).

Take `O=S(=O)(F)c1cc(Cl)c(S)cc1Cl`: the growth inhibition in assay [1] is 7.75%; in assay [2], -1.85%; in assay [3] it was 4.2%; in assay [4], 16.1%; in assay [5] it was -1.55%; in assay [6] it was -2.45%.

As for `N#CCCCCl`, the growth inhibition in assay [1] was 27.1%; in assay [2], 15.8%; in assay [3] it was 14.9%; in assay [4], 26.1%; in assay [5], 29.8%; in assay [6], 30.5%.

For the compound `CCC(=O)C(c1ccccc1)(c1ccccc1)C(C)CN1CCCCCCC1` (configuration not stated), the growth inhibition is 30.3% in assay [1]; 12.1% in assay [2]; 10.8% in assay [3]; 1.9% in assay [4]; 10.8% in assay [5]; 35.4% in assay [6].

In the case of `Nc1ccc(C(=O)O)c(C(=O)O)c1`, the growth inhibition in assay [1] is -10.5%; in assay [2], -6.8%; in assay [3], 1.35%; in assay [4] it was -32%; in assay [5], -13.9%; in assay [6] it was -7.05%.

On to `C=C1CC/C=C(/C)C(=O)C(OC(C)=O)C2C1CC2(C)C` (configuration not stated), for which the growth inhibition in assay [1] is 78% (active); in assay [2] it was 83.6% (active); in assay [3], 81.2% (active); in assay [4] it was 70.7% (active); in assay [5], 86.2% (active); in assay [6], 81.4% (active).

As to `CC(=O)Nc1nc(CCl)cs1`, the growth inhibition is 11.8% in assay [1]; -1.1% in assay [2]; 13.6% in assay [3]; 5.55% in assay [4]; 27.3% in assay [5]; 9.6% in assay [6].

Regarding `COc1ccc(C(=O)C(CC2C(=O)NC(=O)NC2=O)c2ccc(OC)cc2)cc1` (configuration not stated), the growth inhibition is -7.65% in assay [1]; -8.65% in assay [2]; -22.9% in assay [3]; -17.1% in assay [4]; -19.1% in assay [5]; -19.1% in assay [6].

In the case of `O=C(O)CC(=O)O.[Co+2].[NH-]CC(=O)O.[NH-]CC(=O)O`, the growth inhibition in assay [1] is 15.4%; in assay [2], -6.65%; in assay [3] it was 10.2%; in assay [4], 0.8%; in assay [5] it was -0.9%; in assay [6], -15.9%.

Regarding `CCOc1ccc(N)cc1`, the growth inhibition in assay [1] is -4.65%; in assay [2], 10.9%; in assay [3], -6.05%; in assay [4] it was 5.85%; in assay [5], 0.45%; in assay [6], 8.65%.

Turning to `c1ccc(-c2cccc(-c3ccccc3)c2)cc1`, the growth inhibition is 30.1% in assay [1]; 15.3% in assay [2]; 31.3% in assay [3]; -0.6% in assay [4]; 24.6% in assay [5]; 44% in assay [6].

For the compound `Cc1ccc(C2=NOP(c3ccccc3)(c3ccccc3)(c3ccccc3)C2)cc1`, the growth inhibition in assay [1] is 19.5%; in assay [2], 2.7%; in assay [3] it was 39%; in assay [4] it was -37.8%; in assay [5] it was 23.6%; in assay [6], 23.9%.

For the compound `COC(=O)/C=C/[C@@H]1[C@H](C)N1S(=O)(=O)c1ccc(C)cc1` (some centres not stated), the growth inhibition in assay [1] is -9.7%; in assay [2], -11.3%; in assay [3], 11.7%; in assay [4], 6.95%; in assay [5], 13.9%; in assay [6], -23.5%.

With `CC1([N+](=O)[O-])COP(=O)(NCC2CCCO2)OC1` (configuration not stated), the growth inhibition was 4.8% in assay [1]; -23.9% in assay [2]; -2.9% in assay [3]; -4.1% in assay [4]; 0.35% in assay [5]; 3.95% in assay [6].

For the compound `CC(C)(C)C1=C(Br)C(F)(C(C)(C)C)OP1(=O)c1ccccc1` (configuration not stated), the growth inhibition is 88.7% (active) in assay [1]; 92.3% (active) in assay [2]; 90.5% (active) in assay [3]; 90.5% (active) in assay [4]; 90% (active) in assay [5]; 91.6% (active) in assay [6].

With `CCOP(=O)(OCC)/C(=C/c1cccs1)CC(C)=O`, the growth inhibition in assay [1] was 7.8%; in assay [2] it was -57.6%; in assay [3], -27.9%; in assay [4] it was 14.6%; in assay [5], -25.9%; in assay [6] it was -76%.
